Laboratory results taken from PubChem BioAssay (NCI).
Values joined by “and” are separate entries in the source; they are usually repeats but may differ in a detail not shown here. Equal values may be shown once. The panel holds about 83,000 compounds, 20% with a hit somewhere; the sample as a whole holds those more often.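 Method: cells in 96-well plates; compound added at one concentration; 48 h incubation; percent growth measured; values under 10 scored active.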 Values without a mark were called inactive. Active and inactive are the calls of the source.

What follows are compounds tested on MDA-MB-468 breast (assay: NCI-60 one-dose screen, 48 h (100 = growth as untreated, 0 = no growth, -100 = all killed)). Conditions: 10 µM unless noted.

| SMILES | growth |
| --- | --- |
| CCOC(=O)C1OC2(CCCC2)OC1C(=O)OCC (stereo not given) | 100% |
| CCCCOc1ccc(NC(=O)n2nc(NC(C)=O)c3cc(NC(C)=O)ccc32)cc1 | 111% |
| CCN1C(=O)N(CC)C2C1NN=C1SC(c3ccccc3)=CC(=O)N12 (stereo not given) | 5.17% (active) |
| C#Cc1nc(C(C)=O)cs1 | 90.5% |
| CCCCCCC(O)(c1ccc(F)cc1)C(CN1CCOCC1)c1ccccc1 (stereo not given) | 28% |
| CCCCCOC(=O)c1ccc(NC(=O)CNCC(C)C)cc1 | 102% |
| COC(=O)/C=C1/SC(=Nc2ccc([N+](=O)[O-])cc2)N(CCc2c[nH]c3ccccc23)C1=O | 86% |
| CSc1nc2ccc(C)cc2cc1/C=C1/C=C(c2ccccc2)NC1=O | 49.1% |
| Cc1ccc2oc(=O)cc(C3C(C#N)=C(N)Oc4c3ccc3ccccc43)c2c1 (stereo not given) | 63.8% |
| COc1ccc(-c2cc(-c3cccc4ccccc34)n3c(n2)nc2ccccc23)cc1OC | 63.2% |
| CCCCCCC/C=N/NC(=O)c1ccc(-n2cc(-c3ccccc3)nn2)cc1 | 82.6% |
| Cn1cc(-c2csc(-c3cn(C(=O)OC(C)(C)C)c4ccccc34)n2)c2cccnc21 | -8.84% (active) |
| COc1ccc(-c2nn(-c3cccc(NC(=O)Nc4cccc(C(F)(F)F)c4)c3)cc2-c2ccncc2)cc1Cl | 27.5% |
| O=[N+]([O-])c1ccc(NC2CCCCC2)nc1 | 110% and 99.8% |
| C#CCOc1ccc2ncnc(N3CCN(C(=O)CCl)CC3)c2c1 | -9.23% [8.25 µM] (active) |
| COc1cc(NCCCCN=C(N)N)c2ncccc2c1 | -29.6% (active) |
| O=C(CCc1ccc(O)cc1)N/N=C/c1cc(Br)ccc1O | 56.8% |
| COc1ccc2c(c1)c(-c1nonc1-c1cn(C)c3ccccc13)cn2C | 13.9% |
| CCCCCCCOc1c(OC)cc(C2CC(=O)Nc3c2c(C)nn3-c2nc3ccccc3[nH]2)cc1OC (stereo not given) | -4.43% (active) |
| COc1ccc(-c2nnc(SCC(=O)Nc3ccc(C(=O)/C=C/c4ccc(OC)c(OC)c4)cc3)o2)cc1 | 88.7% |

| SMILES | growth |
| --- | --- |
| O=C(/C=C/c1ccc(Br)cc1)c1ccccc1 | 96.3% |
| COc1cc(C(F)(F)F)ccc1-c1cc(-c2ccc(F)cc2)n[nH]1 | 75.6% |
| CC1=Cc2ccccc2OC12C=Cc1ccccc1O2 (stereo not given) | 97% |
| CC(=O)n1nc(C(=O)OC(C)C)c2cc(C)c(C)cc21 | 92.9% |
| CCOc1nc(-c2ccccc2)cc2c(O)c(C(=O)NC(C)C)[nH]c(=O)c12 | 101% |
| O=C(Nc1ccc(-c2ccc3c(c2)NC(=O)/C3=C\c2ccc[nH]2)cc1)NC1CC1 | -4.36% (active) |
| CC(C)(C)[Si](C)(C)OC1[C@@H](CNC(=O)NC(=O)CCl)O[C@@H](n2cnc3c(N)ncnc32)[C@H]1O[Si](C)(C)C(C)(C)C (stereo not given in full) | -2.45% (active) |
| Cn1cnc2c(N3CCN(C(=O)OCc4ccc5c(Cl)cc(Cl)c(O)c5n4)CC3)nc(Cl)nc21 | 72.5% |
| O=C(O)CCC(=O)OC[C@@H](NC(=O)C(Cl)Cl)[C@H](O)c1ccc([N+](=O)[O-])cc1 | 95.5% |
| Cc1c(C)c2c(c(C)c1NC(=O)/C=C\C(=O)O)CCC(C)(CCCC(C)CCCC(C)CCCC(C)C)O2 (stereo not given) | -45.3% (active) |
| COc1cc(/C=C/C(=O)c2cc(-c3ccccc3)ccc2O)cc(OC)c1OC | 58.3% |
| Clc1ccc(Nc2nnc(CNc3ccccc3)c3ccccc23)cc1 | -16.4% (active) |
| C=CC(=O)N1CCC=C(c2cc3c(N[C@H](C)c4ccccc4)ncnc3[nH]2)C1 | 9.58% (active) |
| Cc1cccc2sc(/N=C(\N)C(Br)Br)nc12 | -33.6% (active) |
| C=CCCC1(C)NC(=O)NC1=O (stereo not given) | 99.3% |
| O=C(Nc1ccccc1)Oc1ccccc1-c1ccccc1 | 101% |
| c1ccc(CNCCN(CCNCc2ccccn2)Cc2ccc3ccccc3c2)nc1 | -10% (active) |
| CC(=O)OC[C@H]1OC(Sc2sc(C(=O)c3ccc(Br)cc3)c(N)c2-c2nc3ccccc3s2)[C@H](OC(C)=O)[C@@H](OC(C)=O)[C@@H]1OC(C)=O (stereo not given in full) | 71.5% |
| COc1ccc(C(=O)c2cc3c(OC)c(OC)c(OC)cc3[nH]2)cc1 | 20.6% |
| CCN1CCN(Cc2ccc(NC(=O)Nc3nc(-c4cc(OC)c(OC)c(OC)c4)cs3)cc2C(F)(F)F)CC1 | -0.339% (active) |
